Compound activity from PubChem BioAssay.
ADAM10 inh: inhibitors of human ADAM10; O14672; recombinant ADAM10, EDANS/DABCYL FRET peptide cleavage, 3 h; inhibition, % at 7 µM; 0.62% of 370,000 active; AID 720582;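 active means inhibition above a per-campaign cutoff equal to the mean of compounds falling between control-based bounds plus 3 SD, cut at about 20% in these data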
Target sequence (O14672 214-748 limits assumed): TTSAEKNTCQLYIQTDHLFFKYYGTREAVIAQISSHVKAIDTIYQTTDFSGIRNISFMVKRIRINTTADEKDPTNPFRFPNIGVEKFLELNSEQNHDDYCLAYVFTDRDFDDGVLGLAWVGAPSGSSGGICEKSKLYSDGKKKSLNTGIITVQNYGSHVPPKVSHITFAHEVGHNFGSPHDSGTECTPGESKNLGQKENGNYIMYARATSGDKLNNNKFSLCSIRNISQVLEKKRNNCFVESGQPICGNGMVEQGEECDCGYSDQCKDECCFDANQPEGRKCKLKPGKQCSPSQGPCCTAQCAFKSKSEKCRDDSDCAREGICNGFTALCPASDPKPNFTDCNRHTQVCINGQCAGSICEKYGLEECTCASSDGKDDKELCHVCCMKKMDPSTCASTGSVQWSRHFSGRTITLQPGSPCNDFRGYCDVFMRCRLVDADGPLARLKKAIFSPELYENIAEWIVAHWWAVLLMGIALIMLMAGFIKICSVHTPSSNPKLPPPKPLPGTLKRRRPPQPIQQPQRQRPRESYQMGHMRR
sPLA2-III inh: Inhibits HGIII-sPLA2 liposome hydrolysis, primary screen; AID 743126; 0.56% of 370,000 active; QFRET BODIPY PC-A2 liposome hydrolysis, fluorescence; inhibition, % at 12.2 µM;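 active means inhibition above mean plus 3 SD of compounds lying within the high and low control bounds, cut at about 19% in these data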
FAS TE block: blocks the thioesterase domain of human fatty acid synthase; inhibition, % at 15 µM; 0.67% of 360,000 active; P49327; recombinant FAS-TE, OMFH fluorogenic substrate, fluorescence endpoint; AID 602261;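 active means compounds whose normalised, plate-corrected inhibition of enzyme fluorescence in the single-dose primary screen is 50% or more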
ADAM17 inh: inhibitors of human ADAM17. P78536. recombinant ADAM17, EDANS/DABCYL FRET peptide cleavage. inhibition, % at 6.95 µM. 0.83% of 370,000 active. AID 720648;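 active means inhibition above the mean of compounds lying between control limits plus 3 SD, set per campaign, cut at about 8.5% in these data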
NR3A LBD binder: NR3A (human) ligand-binding domain modulation. NR3A LBD differential scanning fluorimetry, Tm shift; 0% = protein alone, 100% = glycine-bound protein. 2.5% of 340,000 active. Tm shift relative to glycine control, % at 25 µM;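 active means melting temperature shift of at least 10% of the positive control shift, at one fixed dose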
FAS-TE conf: confirmation of human fatty acid synthase thioesterase inhibitors. shares compounds with FAS TE block. recombinant FAS-TE, OMFH fluorogenic substrate, fluorescence. 45% of 2,300 active. inhibition, % at 15 µM;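 active means compounds inhibiting the enzyme by at least 50% at 15 µM in any one of the replicates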
Large screens that a line does not name were inactive (follow-up assays come after a bar, where shown). Only some compounds are listed: those with a hit (about 4.3% of all), similar ones and a draw of the others.

Cc1noc(C)c1NC(=O)Nc1cccc2c1O[C@H](CN(C)C(=O)NC1CCCCC1)[C@@H](C)CN([C@H](C)CO)C2=O	FAS TE block 77 | FAS-TE conf 84
Cc1ccc(C)c(S(=O)(=O)Nc2ccc(C(=O)NCCCN(C)C)cc2)c1	none (no result: NR3A LBD binder)
CC(CCc1ccccc1)NC(=O)c1cccc([N+](=O)[O-])c1 (configuration not stated)	FAS TE block 62 | FAS-TE conf 70
Cc1ccc(S(=O)(=O)ON2C(=O)c3ccccc3C2=O)c(C)c1	FAS TE block 75, NR3A LBD binder 22 | FAS-TE conf 94
Cc1ccc(N=Nc2c(N)nn3c(C)cc(C)nc23)cc1	none
CC1CC(C)(C)CC2(C1)NC(=O)N(CC(=O)Nc1cc(C(F)(F)F)ccc1N1CCCCC1)C2=O (configuration not stated)	FAS TE block 60 | FAS-TE conf inactive
COc1ccc(CCNC(=O)C/C(C)=N/NC(=O)C2CCCCC2)cc1OC	none
O=C(CCC(=O)Nc1ccc(Br)cc1)N/N=C/c1cc([N+](=O)[O-])ccc1O	FAS TE block 56 | FAS-TE conf 64
COc1ccccc1NS(=O)(=O)c1cccc(C(=O)N/N=C/c2c(C)nn(-c3ccccc3)c2N2CCCC2)c1	FAS TE block 62 | FAS-TE conf inactive
Cc1c(C(=O)Nc2ccncc2)sc2nc(-c3ccccc3)cn12	none
NS(=O)(=O)c1ccc(CCNC(=O)COC(=O)c2cc([N+](=O)[O-])ccc2N2CCOCC2)cc1	none
O=C(NCc1cccnc1)O[C@H]1CC[C@@]23CCCN2C(=O)CCC[C@H]3C1	none (no result: FAS TE block, NR3A LBD binder)
COc1ccccc1/C=N\N=C(\N)c1ccccn1	none
COc1ccc2c(c1)OC[C@H]1[C@H]2N2C(=O)c3ccc(F)cc3NC(=O)[C@@]2(C)[C@H]1c1ccccc1	sPLA2-III inh 38.2, FAS TE block 84.2, ADAM17 inh 9.1 | FAS-TE conf inactive
Cc1ccc(NC(=O)/C(=C\c2cccc([N+](=O)[O-])c2)NC(=O)c2cccs2)cc1	none
CN(CCOc1ccccc1)CC(=O)Nc1ccc([N+](=O)[O-])cc1Cl	FAS TE block 60 | FAS-TE conf 39
Cc1cc(C)c(S(=O)(=O)ON2C(=O)c3ccccc3C2=O)cc1C	FAS TE block 91 | FAS-TE conf 95
O=C(COC(=O)c1cccc([N+](=O)[O-])c1)NC1CCCC1	FAS TE block 61 | FAS-TE conf 68
O=C(COC(=O)CCc1c[nH]c2ccccc12)NCCc1ccccc1	none
COC(=O)[C@]12C[C@H](CC(=O)NCCCN3CCCC3=O)C(=O)N(CCc3ccc(OC)c(OC)c3)C1=C[C@H](C1CCCC1)O[C@@H]2C	none (no result: FAS TE block, NR3A LBD binder)
COc1ccc2ccccc2c1C=Nn1c(-c2cc(-c3ccccc3)n[nH]2)n[nH]c1=S	none (no result: FAS TE block, NR3A LBD binder)
Cc1c(Cl)c(=O)oc2cc(OCC(=O)NCc3cccs3)ccc12	FAS TE block 57 | FAS-TE conf inactive
CCOc1ccc(C2CC(=O)N(Nc3ccc([N+](=O)[O-])cc3[N+](=O)[O-])C2=O)cc1 (configuration not stated)	FAS TE block 85.9 | FAS-TE conf 69.4
COc1ccc2c(c1)OC[C@H]1[C@H]2N2C(=O)c3cc(Br)ccc3NC(=O)[C@@]2(C)[C@H]1c1ccccc1	FAS TE block 85.7 (no result: ADAM10 inh, sPLA2-III inh, ADAM17 inh) | FAS-TE conf inactive
CC(=O)c1cccc(NC(=O)c2c(F)c(F)c(F)c(F)c2F)c1	none
CCN(CC)C(=O)C1CCCN(c2ccc([N+](=O)[O-])cc2/C=N/NC(=O)c2ccccc2)C1 (configuration not stated)	FAS TE block 85 | FAS-TE conf 56
CCOc1ccccc1Nc1nnc(SC(C)C(=O)Nc2nc(-c3ccccc3)cs2)s1 (configuration not stated)	FAS TE block 76 | FAS-TE conf inactive
O=C(CC1C[C@H](C(=O)N2CCCCC2)[C@@]2(CCc3ccccc3)c3[nH]c4ccccc4c3CCN2C1=O)NCc1cccc(C(F)(F)F)c1 (some centres not stated)	FAS TE block 54 | FAS-TE conf inactive
CS(=O)(=O)c1ncc(Cl)c(C(=O)Nc2ccc3ccccc3c2)n1	FAS TE block 57.1 | FAS-TE conf inactive
Cc1ccc(Cl)cc1N1CCN(C(c2ccc(C#N)cc2)c2nnnn2C2CCCC2)CC1 (configuration not stated)	FAS TE block 69 | FAS-TE conf inactive
Cc1ccc(Cn2nnc3c2-c2ccccc2S(=O)(=O)N(C(C)(C)C)C3)cc1	none (no result: FAS TE block, NR3A LBD binder)
O=C(N[C@H](C(=O)N1CCC[C@H]1C(=O)NCc1ccccc1)c1ccccc1)c1ccc(Cl)cc1Cl	none (no result: FAS TE block, NR3A LBD binder)
NCCCC[C@@H]1NC(=O)[C@H](CCC(=O)O)NC(=O)c2cc([N+](=O)[O-])cc(I)c2OCC[C@@H](C(N)=O)NC1=O	none (no result: ADAM10 inh, sPLA2-III inh, ADAM17 inh)
CC(=O)c1ccc(N2CCN(S(=O)(=O)c3ccc(-c4cnc(C5CC5)o4)cc3)CC2)cc1	FAS TE block 57 (no result: ADAM10 inh, sPLA2-III inh, ADAM17 inh) | FAS-TE conf 43
O=C(OCC(=O)N1CCN(c2ccccc2)CC1)c1cccc([N+](=O)[O-])c1	FAS TE block 54 | FAS-TE conf 57
CC1CCC2(CC1)CCN(CCCOC(=O)NCc1ccc(Cl)cc1)C2=O (configuration not stated)	none (no result: FAS TE block, NR3A LBD binder)
COc1cccc(N2CCN(CC(=O)N(C)Cc3ccccc3Cl)CC2)c1	none (no result: FAS TE block, NR3A LBD binder)
CCCCCCC(=O)NC1CCCCN(Cc2cccc(Cl)c2)C1=O (configuration not stated)	none (no result: FAS TE block, NR3A LBD binder)
Cc1ccc(S(=O)(=O)Nc2ccccc2C(=O)Nc2nc(-c3ccc(F)cc3)cs2)cc1	FAS TE block 56, NR3A LBD binder 31 | FAS-TE conf 58
O=C1CCCc2oc3ccc(NS(=O)(=O)c4cccc5cccnc45)cc3c21	none
CCS(=O)(=O)c1ccc2oc(Nc3ccc(C(C)C)cc3)nc2c1	FAS TE block 52 | FAS-TE conf 47
COc1ccc(/C=N\NC(=O)CNC(=O)C(c2ccccc2)c2ccccc2)cc1[N+](=O)[O-]	FAS TE block 54.3 | FAS-TE conf 41.6
CC(=O)c1cc(-c2ccccc2S(=O)(=O)NC(C)(C)C)c(=O)n2c1CCC2	none (no result: FAS TE block, NR3A LBD binder)
O=C(Nc1cc(S(=O)(=O)N2CCOCC2)ccc1O)c1ccc2c(c1)S(=O)(=O)c1ccccc1C2=O	FAS TE block 57 | FAS-TE conf inactive
NC(=O)c1ccc(-c2noc(-c3ccccc3F)n2)cc1	none
Cc1cc(NC(=O)Nc2ccc(Cl)c(Cl)c2)no1	none
CS(=O)(=O)OC12CCCN(C1)/C(=C/c1ccc(Cl)cc1)C2 (configuration not stated)	none (no result: FAS TE block, NR3A LBD binder)
Cc1ccc(NC2(c3nnnn3-c3c(C)cccc3C)CCCCC2)cc1	FAS TE block 53.6 | FAS-TE conf inactive
COc1ccc2c(c1)[C@@H](NC(=O)c1ccncc1)[C@H](C)[C@H]2c1ccccc1	none (no result: FAS TE block, NR3A LBD binder)
